Source: PubChem BioAssay (National Center for Advancing Translational Sciences (NCATS))
An excerpt weighted towards active compounds, which were near 4.7% of everything screened.
D3 antag: qHTS of D3 Dopamine Receptor Antagonist: qHTS; D(3) dopamine receptor (Homo sapiens), P35462; D3R cells, DiscoveRx beta-arrestin luminescence, antagonist mode; active compounds read low; max response, negative = inhibition, %; 360,000 compounds, 2.5% hits; AID 652054, 2013; in the data active = max response below about -50%; inconclusive = no clear call, values can overlap the other calls; note: % is set by controls: 0 for no effect and ±100 for the full control effect
Target sequence (P35462 whole entry, looked up): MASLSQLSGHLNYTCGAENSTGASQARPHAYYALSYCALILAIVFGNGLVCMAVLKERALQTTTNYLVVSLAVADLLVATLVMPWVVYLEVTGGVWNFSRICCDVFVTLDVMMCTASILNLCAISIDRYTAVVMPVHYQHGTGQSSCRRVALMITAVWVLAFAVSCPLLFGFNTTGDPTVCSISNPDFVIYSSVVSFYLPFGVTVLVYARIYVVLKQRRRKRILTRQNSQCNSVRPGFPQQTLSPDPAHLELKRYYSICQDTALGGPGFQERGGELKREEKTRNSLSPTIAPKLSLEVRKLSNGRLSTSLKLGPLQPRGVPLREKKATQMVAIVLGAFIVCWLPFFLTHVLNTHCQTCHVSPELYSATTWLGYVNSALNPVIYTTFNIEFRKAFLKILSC
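Cells expressing the human receptor were seeded at 1500 cells/well, incubated overnight at 37 degrees C in 5% CO2, then exposed to library compounds with dopamine controls for 90 minutes at 37 degrees C before luminescent detection.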
TGFb inhibitor: qHTS for Inhibitors of TGF-b; HepG2 CAGA-GFP TGF-b/SMAD3 reporter, GFP fluorescence, 18 h; TGF-beta stimulated, 500 pg/mL final; Potency, µM (series often up to 46.1 µM), for inactives: at the highest dose activity, negative = inhibition, most hits filed as inhibitors; 410,000 compounds, 1.2% hits; note: potency is the fitted concentration of half-maximal effect; % is set by controls: 0 for no effect and ±100 for the full control effect; nearly all actives have a fitted effect of over 65% in size
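Smad-responsive CAGA-GFP expression was quantified in HEPG2 cells exposed to compounds and 500 pg/mL final TGF-beta for 18 h at 37 degrees C; unstimulated wells defined full inhibition.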
ATXN2 expr inh: Primary qHTS for Inhibitors of ATXN expression; HEK-293 ATXN2-luciferase reporter, luminescence, 24 h; Potency, µM (doses to about 57 µM), for the others: at the highest dose activity change, negative = inhibition, usual class: inhibitors; 360,000 compounds, 0.72% hits; AID 1745845, 2022; note: potency is the fitted concentration of half-maximal effect; % is set by controls: 0 for no effect and ±100 for the full control effect; nearly all actives have a fitted effect of over 55% in size
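qHTS (up to 57 uM final) was run with 24 h compound exposure of reporter cells at 37 °C. Each well was multiplexed: SteadyGlo luminescence measured ATXN2-luciferase expression after a fluorogenic Gly-Phe-AFC viability readout (25 uM final).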
S2 tox: Viability Counterscreen for Primary qHTS for Inhibitors of ATXN expression | S2 cells (HEK-293 line with an ATXN2-luciferase reporter) viability, CellTiter-Fluor protease fluorescence, 24 h | Potency, µM (titrated, usually from 56.7 µM), actives largely listed as cytotoxic | 400,000 compounds, 0.49% hits | AID 651635, 2014; note: potency is the fitted concentration of half-maximal effect; nearly all actives have a fitted effect of over 40% in size
HepG2 tox: qHTS for Inhibitors of TGF-b: Cytotox Counterscreen; 410,000 compounds, 0.76% hits; HepG2 CAGA-GFP viability, ATP luminescence, 18 h; Potency, µM (highest dose often 46.1 µM), for inactives: top-dose activity change, negative = cytotoxicity, usual class: cytotoxic; note: potency is the fitted concentration of half-maximal effect
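CellTiter-Glo luminescence gave cytotoxicity after 18 hours at 37 degrees C. The cells were HepG2 CAGA-GFP in 1% FBS DMEM, stimulated with 500 pg/mL TGF-beta after compound addition. %Activity was normalised to no-cell wells (complete cell-killing) and DMSO (no toxicity), and curves were fitted and classified.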
DRD3 agonist: qHTS of D3 Dopamine Receptor Agonist: qHTS; D3R DiscoveRx beta-arrestin cells, luminescence, 90 min; max activation, %; 410,000 compounds, 0.58% hits; in the data active = max activation above about 30%; note: 0% is about no effect
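Agonist-mode cell screen: cells plated at 1500/well and incubated overnight at 37 °C, then exposed to library compounds for 90 min at 37 °C. Detection reagent was added for 30–60 min at room temperature, and luminescence was read.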
* marks the source's active call; other numbers are inactive results; i = inactive; ? = inconclusive; . = no result shown; [ ] = remark or other dose. Unless noted, calls come from the whole dose curve; as a rule, active = well fitted curve in the direction sought with a large enough effect; inconclusive = small, poorly fitted or top-dose-only effect, or another doubt; inactive = no such curve, though single readings can be large; an effect the other way counts as inactive or inconclusive.

SMILES	D3 antag	TGFb inhibitor	ATXN2 expr inh	S2 tox	HepG2 tox	DRD3 agonist
Cc1ccc(C)n1CCN1CCN(C(=O)c2ccc(Cl)cc2)CC1	-77.6*	15.7%	-4.2%	i	-15.0%	-13.2
CCc1ccc(CN(Cc2cn[nH]c2-c2ccc(OC)cc2)C(=O)Nc2ccc(C)c(F)c2)cc1	.	10µM*	.	.	-42.6%	9.7
Cn1c(CCCOc2ccc(Cl)cc2Cl)nnc1SCC(=O)Nc1cccc(F)c1	-10.6	0.0%	1.0%	i	-37.2%	15.5
c1coc(CNc2nc(NCc3ccco3)c3ccccc3n2)c1	.	0.708µM*	.	.	-12.0%	.
O=C(/C=C/c1ccc(O)c(O)c1)c1ccccc1O	-24.7	-26.0%	85.4%	?	-29.5%	6.0
COC(=O)c1ccc(OCC2c3cc(OC)c(OC)cc3CCN2C(=O)c2ccccc2C)cc1 (centres undefined)	.	?	?	i	-19.0%	0.8
COc1cccc(C(=O)O[C@H]2[C@H](C)NS(=O)(=O)[C@H]3C[C@@H]4C=C[C@]23O4)c1	-1.5	-7.5%	2.3%	i	-7.9%	-1.6
CC(C)(CNC(=O)c1cnn(-c2nccc(-c3ccccc3F)n2)c1C1CC1)N1CCOCC1	.	.	.	i	.	.
Cn1cccc1/C=N/n1c(-c2ccccc2)n[nH]c1=S	-98.0*	1.4%	-4.9%	i	-3.0%	-6.0
CC(C)C[C@H]1CNC(=S)N1C[C@H]1CCCN1C[C@H](Cc1ccc(O)cc1)N1C[C@H](Cc2ccccc2)N(CC2CCCCC2)C1=S	-9.5	?	?	?	-33.7%	-6.5
O=S(=O)(Nc1cccc(-c2ccc(N3CCCC3)nn2)c1)c1ccc(F)c(C(F)(F)F)c1	.	-13.1%	6.9%	i	0.3%	5.2
O=c1c2sc3ccccc3c2n(Cc2ccc(Cl)cc2)c(=O)n1Cc1ccco1	.	-17.7%	7.0%	i	-15.0%	3.1
O=C(NCc1ccc(F)cc1)C1C2C=CC3(CN(Cc4cccnc4)C(=O)C13)O2 (centres undefined)	-17.2	-2.9%	-7.4%	i	-4.1%	31.1*
Cc1ccccc1C1(CC(=O)N2CC3(C)CC2CC(C)(C)C3)CC(=O)N(Cc2cccnc2)C1=O (centres undefined)	.	.	.	i	.	.
Cc1ccc(-n2c(-c3ccccc3)nsc2=NC#N)cc1	.	-0.3%	.	.	0.9%	.
CC(C)Oc1ccc(C(=O)Nc2nc3ccccc3[nH]2)cc1	10.7	1.7%	4.47µM*	i	-21.2%	1.5
CCN(C[C@H]1N[C@@](Cc2ccccc2)(C(=O)OC)[C@H]2C(=O)N(Cc3ccccc3)C(=O)[C@@H]12)S(=O)(=O)c1ccccc1	-72.2*	-8.0%	5.5%	i	-0.5%	-14.2
CSC(SC)=C(C#N)C(=O)c1ccccc1	-23.1	?	22.4µM*	.	-133.6%	2.9
CCOc1cc2sc(N3CCC(C(=O)Nc4ccc(CC)cc4)CC3)nc2cc1Br	.	-8.7%	36.9%	i	-11.8%	3.5
COc1ccc(-n2nc([N+](=O)[O-])c(=NCCc3ccc(C)cc3)n2O)cc1	-13.5	-29.8%	13.6%	i	-19.4%	1.7
Cc1c(C(=O)NCc2ccccc2Cl)sc2ncnc(N(C)C3CCCCC3)c12	.	-2.0%	-6.1%	i	-11.8%	-6.8
CC(=O)c1ccc(C(=O)N2CCc3c([nH]c4ccccc34)C2c2cccc(C)n2)s1 (centres undefined)	-56.5*	-12.5%	-0.2%	i	-1.5%	-33.2
COCCOC(=O)c1c(C)oc2ccc(OCc3cc(C(=O)OC)oc3C)cc12	28.4	-6.8%	11.7%	i	-8.8%	48.3*
O=c1cc(CN2CCN(c3ccccn3)CC2)nc2sccn12	-9.0	-10.1%	.	i	-0.1%	0.7
CCCC(c1nnnn1Cc1ccc2c(c1)OCO2)N1CCC(C(N)=O)CC1 (centres undefined)	2.2	-2.4%	-4.1%	i	20µM*	16.4
Cc1ccc(C2=Nn3c(COc4ccc(Cl)cc4)nnc3SC2CC(=O)O)cc1 (centres undefined)	-3.3	22.4%	12.1%	i	1.9%	32.5*
